Some test systems named below: DU-145 prostate; K-562 leukemia; MALME-3M melanoma; MDA-MB-231 breast; RXF 393 renal; SF-268 CNS; SF-295 CNS; SF-539 CNS; UACC-257 melanoma; M14 melanoma.
Common to all, as to assay: NCI-60 one-dose screen, 48 h (100 = growth as untreated, 0 = no growth, -100 = all killed)
What all share (settings): 10 µM unless noted

About 83,000 compounds went through this panel and 20% of them were active in at least one assay; those are over-represented in the sample as a whole.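 Activity criterion: percent growth below 10, measured after cells in 96-well plates were exposed to a single compound concentration for 48 hours.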 Values without a mark were called inactive. Active and inactive are the calls of the source.

Take `Cn1c(=O)[nH]c(=O)c2nc(CCC(=O)NCCC(=O)O)c(=O)[nH]c21`: the growth in the experiment with DU-145 prostate is 113%; with K-562 leukemia it was 104%; in the experiment with MALME-3M melanoma, 98.9%; with MDA-MB-231 breast, 110%; in the experiment with RXF 393 renal, 112%; in the experiment on SF-268 CNS, 98.2%. Moreover, the growth with SF-295 CNS was 102%; with SF-539 CNS it was 95.7%; in the experiment with UACC-257 melanoma, 101%; in the experiment with M14 melanoma, 111%.
Take `Cc1nc2c3c(-c4ccccc4)c(-c4ccccc4)oc3ncn2n1`: the growth in the experiment with DU-145 prostate is 104%; in the experiment with K-562 leukemia, 94.3%; in the experiment on MALME-3M melanoma, 109%; with MDA-MB-231 breast, 83.3%; with RXF 393 renal it was 99.6%; in the experiment on SF-268 CNS it was 94%. For the same molecule, the growth was 92.7% in the experiment on SF-295 CNS, 90.2% with SF-539 CNS, 106% in the experiment with UACC-257 melanoma and 102% in the experiment on M14 melanoma.
Turning to `Cc1ccccc1COc1ccc(-c2onc(C)c2-c2ccc(Cl)cc2)cc1`, the growth in the experiment on DU-145 prostate was 77.4%; in the experiment with K-562 leukemia, 14.4%; in the experiment with MALME-3M melanoma, 59.8%; with MDA-MB-231 breast, 90.8%; with RXF 393 renal, 70.2%; with SF-268 CNS it was 75.6%. For the same molecule, the growth was 49.4% with SF-295 CNS, 63.5% in the experiment on SF-539 CNS, 70.9% with UACC-257 melanoma and 32.2% in the experiment on M14 melanoma.
For `FC(F)(F)c1ccc(-c2cn3nc(-c4c[nH]c5ccc(Br)cc45)sc3n2)cc1`, the growth in the experiment on DU-145 prostate was 107%; with K-562 leukemia it was 97.9%; in the experiment with MALME-3M melanoma, 90.4%; in the experiment with MDA-MB-231 breast, 88%; with RXF 393 renal it was 118%; in the experiment with SF-268 CNS it was 113%. Besides, the growth in the experiment on SF-295 CNS was 95.2%; with SF-539 CNS, 101%; in the experiment on UACC-257 melanoma it was 107%; with M14 melanoma, 101%.
As to `C=C(C)[C@@H]1CC[C@]2(C(N)=O)CC[C@]3(C)[C@H](CC[C@@H]4[C@@]5(C)C/C(=C/c6ccco6)C(=O)C(C)(C)[C@@H]5CC[C@]43C)[C@@H]12`, the growth is 92.6% in the experiment with DU-145 prostate; 80.1% in the experiment with K-562 leukemia; 87% in the experiment with MALME-3M melanoma; 94.5% in the experiment on MDA-MB-231 breast; 94.2% with RXF 393 renal; 90.9% in the experiment on SF-268 CNS. Also, the growth was 90.2% in the experiment on SF-295 CNS, 98.6% in the experiment with SF-539 CNS, 97.8% with UACC-257 melanoma and 85.1% in the experiment with M14 melanoma.
As to `Cn1c(NCCc2ccc(O)c(O)c2)nc2c1c(=O)n(Cc1ccc(Br)cc1)c(=O)n2C`, the growth in the experiment on DU-145 prostate is 78.9%; in the experiment on K-562 leukemia it was 81%; in the experiment on MALME-3M melanoma, 81.4%; in the experiment with MDA-MB-231 breast it was 69.2%; in the experiment with RXF 393 renal it was 81%; in the experiment on SF-268 CNS, 68.4%. Also, the growth is 98% in the experiment with SF-295 CNS, 79.1% with SF-539 CNS, 88.5% with UACC-257 melanoma and 96.5% in the experiment on M14 melanoma.
In the case of `C=CC(COC(c1ccccc1)(c1ccccc1)c1ccccc1)N(CC)CC` (stereo not given), the growth was 69.9% in the experiment on DU-145 prostate; 14.4% in the experiment with K-562 leukemia; 61.9% in the experiment on MALME-3M melanoma; 37% in the experiment on MDA-MB-231 breast; -5.47% (active) with RXF 393 renal; 81.9% in the experiment on SF-268 CNS. Moreover, the growth in the experiment on SF-295 CNS is 64.1%; with SF-539 CNS, 62.6%; with UACC-257 melanoma it was 6.09% (active); in the experiment with M14 melanoma, 9.54% (active).
For the molecule `Cn1cc(C(=O)c2nc(-c3c[nH]c4ccc(F)cc34)no2)c2cc(F)ccc21`, the growth with DU-145 prostate was 101%; in the experiment with K-562 leukemia, 66.1%; in the experiment on MALME-3M melanoma, 87.3%; in the experiment on MDA-MB-231 breast, 108%; in the experiment with RXF 393 renal, 108%; in the experiment with SF-268 CNS it was 96%. Moreover, the growth in the experiment on SF-295 CNS is 98%; with SF-539 CNS, 95.1%; with UACC-257 melanoma it was 99.2%; with M14 melanoma it was 97%.
For `O=S(=O)(Nc1ccc(OC(F)F)cc1)c1ccc(-c2cnc(C3CC3)o2)cc1`, the growth with DU-145 prostate was 90.5%; in the experiment on K-562 leukemia, 19.8%; in the experiment with MALME-3M melanoma, 76.5%; in the experiment with MDA-MB-231 breast, 70.2%; with RXF 393 renal, 81.9%; in the experiment with SF-268 CNS, 75.4%. In addition, the growth in the experiment on SF-295 CNS was 53.3%; with SF-539 CNS it was 79.2%; in the experiment with UACC-257 melanoma, 75%; in the experiment with M14 melanoma, 50.9%.
For the molecule `CN(C)S(=O)(=O)c1ccc(S(=O)(=O)Nc2cccc(Cl)c2N2CCCCC2)cc1`, the growth in the experiment with DU-145 prostate was 89.1%; with K-562 leukemia, 55.6%; in the experiment on MALME-3M melanoma it was 106%; with MDA-MB-231 breast, 66.6%; in the experiment with RXF 393 renal, 88%; in the experiment with SF-268 CNS it was 89.5%. Also, the growth is 78.1% in the experiment on SF-295 CNS, 94% in the experiment on SF-539 CNS, 74.1% in the experiment with UACC-257 melanoma and -35.4% (active) in the experiment with M14 melanoma.
Consider `COCCNc1ccc2c3c(cccc13)C(=O)N(CCN(C)C)C2=O`, for which the growth is 27.7% with DU-145 prostate; -7.82% (active) with K-562 leukemia; 22.2% with MALME-3M melanoma; 46.6% in the experiment with MDA-MB-231 breast; -23.7% (active) with RXF 393 renal; 26.3% with SF-268 CNS. The growth was 16.8% with SF-295 CNS, 22.9% in the experiment with SF-539 CNS, 16.8% with UACC-257 melanoma and 29% in the experiment on M14 melanoma.
As for `O=c1cc(CSc2nnc(-c3ccc(F)cc3)o2)c2ccc3ccccc3c2o1`, the growth with DU-145 prostate is 107%; in the experiment on K-562 leukemia it was 93.9%; in the experiment on MALME-3M melanoma, 107%; with MDA-MB-231 breast, 87.2%; in the experiment with RXF 393 renal, 107%; in the experiment with SF-268 CNS, 96.4%. Moreover, the growth with SF-295 CNS was 89.5%; with SF-539 CNS it was 98.1%; in the experiment with UACC-257 melanoma, 103%; in the experiment with M14 melanoma it was 103%.
For `Cc1cn2c(/C=C3/C(=O)Nc4c3ccc3ccccc43)c(C(F)(F)F)nc2s1`, the growth is 4.07% (active) with DU-145 prostate; 8.76% (active) with K-562 leukemia; 42.4% in the experiment on MALME-3M melanoma; 38.1% in the experiment with MDA-MB-231 breast; -19.3% (active) in the experiment with RXF 393 renal; 43.5% in the experiment on SF-268 CNS. Moreover, the growth in the experiment on SF-295 CNS was 7.54% (active); with SF-539 CNS it was -5.73% (active); with UACC-257 melanoma, 54.4%; in the experiment on M14 melanoma, 8.69% (active).
For `O=Nc1c(O)c(Cl)cc2ccccc12`, the growth with DU-145 prostate was 101%; in the experiment on K-562 leukemia, 54.3%; in the experiment with MALME-3M melanoma, 90.8%; with MDA-MB-231 breast it was 74.3%; in the experiment on RXF 393 renal it was 67.4%; in the experiment on SF-268 CNS it was 82.5%. The growth in the experiment with SF-295 CNS was 111%; in the experiment with SF-539 CNS, 89.2%; in the experiment with UACC-257 melanoma it was 75.8%; in the experiment with M14 melanoma it was 85.7%.

(Values after PubChem BioAssay (NCI).)
